# Screening data (PubChem BioAssay)
# Hits are enriched below; roughly 19% of the tested compounds scored in any of these assays.
# IL1B secr inh – inflammasome signaling inhibition, IL-1 beta readout; THP-1 LPS/ATP IL-1B secretion, AlphaLISA, 16 h; hits give low values; activity change, % at 57.5 µM; hit rate 4.7% among 360,000; AID 743279; in the data active means activity change below about -50%; inconclusive means mostly about -30% to -49%; further: on the % scale 0 is the no-effect control and ±100 the full control effect
#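 Secreted IL-1B measured by AlphaLISA bead assay after 16 h compound exposure of THP-1 cells; compounds (final up to 57.5 uM) added 1 h before LPS (250 ng/mL) and ATP (1.25 mM) stimulation; lower signal means less secretion.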
# TDP1 block – TDP1 (human) enzyme inhibition. recombinant TDP1, AlphaScreen DNA substrate cleavage. Potency, µM (series often up to 130 µM), without a hit: at the top dose activity change, negative = inhibition, actives largely listed as inhibitors. hit rate 0.28% among 350,000. AID 485290; further: potency means the concentration at half of the fitted maximal effect; on the % scale 0 is the no-effect control and ±100 the full control effect; nearly all actives have a fitted effect of over 40% in size
# Target sequence (Q9NUW8 whole entry, looked up): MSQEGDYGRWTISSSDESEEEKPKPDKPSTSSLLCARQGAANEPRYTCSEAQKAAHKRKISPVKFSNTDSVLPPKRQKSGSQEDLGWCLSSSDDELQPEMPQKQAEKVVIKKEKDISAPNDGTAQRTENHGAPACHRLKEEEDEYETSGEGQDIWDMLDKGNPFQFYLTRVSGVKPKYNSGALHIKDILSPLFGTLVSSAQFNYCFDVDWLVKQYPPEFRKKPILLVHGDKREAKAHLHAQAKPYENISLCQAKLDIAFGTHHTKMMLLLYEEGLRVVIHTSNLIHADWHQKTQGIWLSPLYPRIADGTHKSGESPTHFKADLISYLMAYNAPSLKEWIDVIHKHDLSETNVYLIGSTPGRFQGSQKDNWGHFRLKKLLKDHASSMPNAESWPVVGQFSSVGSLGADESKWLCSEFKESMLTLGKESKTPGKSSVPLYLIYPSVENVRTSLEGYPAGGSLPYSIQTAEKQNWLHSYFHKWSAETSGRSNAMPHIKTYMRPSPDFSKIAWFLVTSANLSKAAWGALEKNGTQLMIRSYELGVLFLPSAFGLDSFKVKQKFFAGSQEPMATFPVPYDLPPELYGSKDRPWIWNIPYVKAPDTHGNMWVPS
#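 Compounds were preincubated with Tdp1 (1 nM final) for 15 min at room temperature before substrate (15 nM final) started a 5 min reaction; beads (10 ug/ml final) were then added for 10 min before AlphaScreen detection.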
# TGFb inhibitor – inhibitors of TGF-b signaling; HepG2 CAGA-GFP TGF-b/SMAD3 reporter, GFP fluorescence, 18 h; TGF-beta stimulated, 500 pg/mL final; Potency, µM (highest dose often 46.1 µM), for inactives: at the top dose activity, negative = inhibition, actives largely listed as inhibitors; hit rate 1.2% among 410,000; AID 588855; further: potency means the concentration at half of the fitted maximal effect; on the % scale 0 is the no-effect control and ±100 the full control effect; nearly all actives have a fitted effect of over 65% in size
#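 Inhibition of TGF-beta-driven CAGA-GFP reporter expression in HEPG2 cells is measured by cellular GFP fluorescence after 18 h stimulation with 500 pg/mL recombinant TGF-beta in 1% FBS medium at 37 degrees C.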
# DT40 TDP1 no CPT – qHTS for Inhibitors of human tyrosyl-DNA phosphodiesterase 1 (TDP1): qHTS in cells in absence of CPT | DT40 Tdp1-/- hTDP1 cells, no CPT, ATP luminescence, 48 h | Potency, µM (doses to about 46.2 µM), for inactives: top-dose activity change, negative = growth inhibition, most hits filed as inhibitors | hit rate 15% among 420,000 | AID 686978, 2013; further: potency means the concentration at half of the fitted maximal effect; on the % scale 0 is the no-effect control and ±100 the full control effect; nearly all actives have a fitted effect of over 55% in size
#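 DT40 Tdp1-/-;hTDP1 cells, no CPT (DMSO vehicle only), 400 cells/well; compounds pin-transferred; ≥48 hr, 37 °C; CellTiter-Glo 30 min RT dark, luminescence read.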
# HepG2 tox – kills HepG2 cells in TGF-b inhibitor counter-screen. hit rate 0.76% among 410,000. Potency, µM (titrated, usually from 46.1 µM), inactives show at the top dose activity change, negative = cytotoxicity, usual class: cytotoxic. AID 588856. HepG2 CAGA-GFP viability, ATP luminescence, 18 h; further: potency means the concentration at half of the fitted maximal effect
#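 CellTiter-Glo luminescence gave cytotoxicity after 18 hours at 37 degrees C. The cells were HepG2 CAGA-GFP in 1% FBS DMEM, stimulated with 500 pg/mL TGF-beta after compound addition. %Activity was normalised to no-cell wells (complete cell-killing) and DMSO (no toxicity), and curves were fitted and classified.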
# TDP1 cell CPT – growth inhibition of DT40 Tdp1-/-;hTDP1 cells with camptothecin (screen for TDP1 inhibitors). Potency, µM (titrated, usually from 46.2 µM), for inactives: top-dose activity change, negative = growth inhibition, hits mostly inhibitors. chicken DT40 Tdp1-/-;hTDP1 cells + 20 nM CPT, ATP luminescence, 48 h. AID 686979. hit rate 12% among 420,000; further: potency means the concentration at half of the fitted maximal effect; on the % scale 0 is the no-effect control and ±100 the full control effect; nearly all actives have a fitted effect of over 55% in size
#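 Chicken DT40 Tdp1-/- cells stably complemented with human TDP1 were seeded at 400 cells/well in medium containing 20 nM camptothecin, exposed to pin-transferred compounds, and grown at 37 °C for at least 48 hr. Viability was read as ATP luminescence.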
# The depositor's hits bear a star; i = inactive; ? = inconclusive; · = no result shown; ! = not confirmed by another sample; [ ] = remark or other dose. Unless noted, the call rests on the fitted dose curve; in most records, active means well fitted curve in the direction sought with a large enough effect; inconclusive means small, poorly fitted or top-dose-only effect, or another doubt; inactive means no such curve, though single readings can be large; an effect the other way counts as inactive or inconclusive.
SMILES,IL1B secr inh,TDP1 block,TGFb inhibitor,DT40 TDP1 no CPT,HepG2 tox,TDP1 cell CPT
Cc1cccc(N(C(=O)CCC(=O)Nc2cc(C)on2)C(C(=O)NC2CCCC2)c2ccc(C)o2)c1 (stereo not given),-1,5%,-18%,-18%,3%,?
CCCCn1c(SCC(=O)NC2CCCC2)nnc1-c1ccco1,-7,·,0%,-6%,-10%,1%
O=C(C1CCCO1)N1CCN(C(=S)Nc2ccc(F)c(Cl)c2)CC1 (stereo not given),-5,-5%,5%,-22%,-14%,-13%
CN(C)c1ccc(/C=C/C(=O)c2cccc(Br)c2)cc1,?,·,43%,21µM*,-22%,15µM*
COc1ccc(NS(=O)(=O)c2cccc(C(=O)NNC(=O)CN3C(=O)NC(C)(C)C3=O)c2)cc1,12,·,-13%,6%,-19%,-8%
O=C(c1csnn1)N1CCC[C@@]2(CCN(C(c3ccccc3)c3ccccc3)C2)C1,·,·,·,18µM*,·,?
Cc1nc2ccccc2n1CC(O)COC1CCCCC1 (stereo not given),11,2%,3%,21µM*,-5%,18µM*
COC(=O)[C@H](CCCN=C(N)N)NC(=O)CCCc1c(-c2ccccc2)[nH]c2c(F)cc(F)cc12,·,16%,·,·,·,·
OC(COc1ccccc1)CN1CCC(Cc2ccccc2)CC1 (stereo not given),-72*,·,-7%,-17%,-17%,5%
COc1ccc(-c2nc3ccc(NC(=O)CO)cc3c(=O)n2Cc2cccc(Cl)c2)cc1COc1ccc(NC(C)=O)cc1,·,-10%,·,13µM*,·,11µM*
COCCn1c(SCC(=O)c2ccc(Cl)cc2)nnc1C(C)C,13,5%,-16%,21µM*,-8%,?
COc1cccc(/C=N/NC(=O)c2cccc3ccccc23)c1,33,3%[56.1 µM],-6%,?,-5%,?
O=C(c1ccc2c(=O)n(C3CCCC3)c(=S)[nH]c2c1)N1CCCCCC1,2,3%,?,13µM*,-2%,15µM*
O=C(Nc1ccccc1Cl)c1cc(C2CCCN(S(=O)(=O)c3cccs3)C2)on1 (stereo not given),25,·,?,-12%,11µM*,-23%
CCc1ccc(S(=O)(=O)c2cn(C)c3cc(N4CCC(C)CC4)c(F)cc3c2=O)cc1,·,4%,-10%,15µM*,-1%,15µM*
CCCCN1C(=O)C(CC(=O)NCCCCc2ccccc2)CC(C(=O)N2CCOCC2)=C1C (stereo not given),5,·,4%,-10%,3%,3%
C=CCNC(=O)/C(C#N)=C/c1cn(-c2ccccc2)nc1-c1cccs1,-9,3%,-19%,?,-7%,?
CC1CCN(C(=O)c2ccc3c(c2)N(Cc2ccccc2F)C(=O)c2ccccc2S3(=O)=O)CC1,·,6%,?,?,-2%,?
O=C(Nc1ccc(Br)cc1)C1CCN(S(=O)(=O)c2cccc3nsnc23)CC1,·,0%,?,-21%,-4%,?
COc1ccc(S(=O)(=O)NCCc2sc(C)nc2C)cc1F,·,7%,-22%,·,-35%,·
COc1ncnc(-c2ccccc2)c1-c1ccccc1,10,·,-7%,15µM*,-8%,?
COc1ccc(-n2c(SCC(=O)O)nc3sc4c(c3c2=O)CCCC4)cc1,24,·,0%,1%,4%,-3%
Cc1ccc(CCNC(=O)c2ccc3[nH]c(C)c(C)c3c2)cc1,·,11%,?,-22%,-25%,?
CCCCc1ccc(NC(=O)C2CCCC2)cc1,-67*,·,7%,?,10%,?
Cc1occc1C(=O)N/N=C/C(Br)=C\c1ccccc1,?,6%,7%,12µM*,3%,18µM*
SMILES,IL1B secr inh,TDP1 block,TGFb inhibitor,DT40 TDP1 no CPT,HepG2 tox,TDP1 cell CPT
Cc1ccc(Nc2sc(C(=O)c3ccccc3)c(N)c2S(=O)(=O)c2ccccc2)cc1Cl,·,5%,-13%,?,-7%,-27%
CN(C)CCNc1ncnc2sc(-c3ccccc3)cc12,-72*,·,-6%,18µM*,-24%,?
CCN(CC)S(=O)(=O)c1ccc(/C=C/C(=O)OCC(=O)N(C(C)C)C(C)C)cc1,18,5%,48%,-1%,7%,9%
CCCCc1ccc(NC(=O)CSc2nc3ncccc3[nH]2)cc1,-6,0%,0%,1.2µM*,1%,2.6µM*
CC(C)c1cccc(-c2ccc3c(c2)S(=O)(=O)c2cccc(C(=O)NC4CCCC4)c2C3=O)c1,14,-1%,5%,-17%,-4%,?
CNc1ncnc2sc(-c3ccccc3)cc12,-77*,5%,5%,?,-5%,16µM*
CC(C)Cc1ccc(S(=O)(=O)Nc2ccc3[nH]c(=O)[nH]c3c2)cc1,9,2%,1%,26µM*,-11%,16µM*!
Cc1ccc(NC(=O)CN2C(=O)CCn3nc(-c4cccn4C)cc32)c(Cl)c1,·,11%,-17%,?,-11%,?
NNc1nc2sc3c(c2c(=O)n1-c1ccccc1)CCCC3,27,11%,-27%,?,-47%,18µM*
CCCCCCC[N+](CC)(CC)CCCCc1ccc(Cl)cc1,?,7%[56.1 µM],5%,0.21µM*,-26%,0.65µM*
O=C(C1CCN(S(=O)(=O)c2cccc3nsnc23)CC1)N1CCCc2ccccc21,-52*,8%,-3%,?,-7%,-27%
Cn1nnnc1Sc1ncnc2scc(-c3ccccc3)c12,-104*,5%,?,16µM*,-27%,15µM*
CC(=O)N1c2ccccc2Sc2ccc3ccccc3c21,-19,·,-3%,?,-21%,?
O=C(NC(=S)Nc1ccc(N2CCCCC2)cc1)c1cccs1,?,11%,?,?,-22%,21µM*
